Source: PubChem BioAssay
Hits are enriched below; roughly 8% of the tested compounds scored in any of these assays.
FBPA coupling cs – qHTS Assay for Inhibitors of Fructose-1,6-bisphosphate Aldolase from Giardia Lamblia: Coupling assay counterscreen. coupling enzyme system counterscreen, AmpLite Red fluorescence. activity change, negative = inhibition, % at 58.2 µM, hits read low. 290,000 tested, 0.67% active; in the data active = activity change below about -30%
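Counterscreen lacking aldolase: glyceraldehyde-3-phosphate coupling-enzyme reagent preincubated 10 min at RT with compound (at 57.5 uM final), then substrate/coupling system with AmpLite Red added; fluorescence read at 525/598 nm after 20 min RT.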
RORg inh – qHTS for inhibitors of ROR gamma transcriptional activity | Potency, µM (top dose mostly 53.6 µM), for the others: top-dose activity change, negative = inhibition, hits mostly inhibitors | AID 2551, 2010 | 310,000 tested, 5.4% active | Nuclear receptor ROR-gamma (Mus musculus), P51450 | Drosophila S2 Gal4-RORgamma UAS-luciferase reporter, 20 h; also: potency is read from the fitted curve at half-maximal effect; nearly all actives have a fitted effect of over 60% in size
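Compounds are pin-transferred onto Drosophila Schneider cells expressing a copper-inducible Gal4–ROR gamma transactivation domain fusion. After 1 hr, copper sulfate is added to 700 uM final; luciferase is read 20 hr later.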
TSHR antag – Antagonists of the Thyroid Stimulating Hormone Receptor: HTS campaign. AID 504810, 2011. TSHR-expressing cells, TSH-stimulated cAMP HTRF, 2 h; stronger effect = lower value. activity change, negative = inhibition, % at 11.5 µM. Thyrotropin receptor (Homo sapiens), P16473. 330,000 tested, 0.2% active;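 active = activity change below a set negative limit, meaning inhibition stronger than a set level, cut at about -70% in these data; inconclusive = activity change between two set negative limits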
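Competitive HTRF cAMP read-out (cryptate anti-cAMP antibody, cAMP-d2; 30 min, room temperature) in freshly harvested TSHR cells. Compounds added before TSH at EC80 (4nM final), followed by 2 hours' incubation at 37 deg C.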
ELG1 DNA repair – qHTS screen for small molecules that inhibit ELG1-dependent DNA repair in human embryonic kidney (HEK293T) cells expressing luciferase-tagged ELG1; Potency, µM (series often up to 46.1 µM), without a hit: at the highest dose activity change, negative = inhibition, usual class: inhibitors; AID 504467, 2011; HEK293T ELG1-luciferase reporter, luminescence, 16 h; DNA damage induced by 5-fluorouridine; 330,000 tested, 2.3% active; also: potency is read from the fitted curve at half-maximal effect; nearly all actives have a fitted effect of over 55% in size
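Overnight (16 hr) co-exposure of 2,000 cells/well to 5-fluorouridine and compound at 37 °C preceded detection. Luciferase was quantified via ONE-Glo luminescence; loss of signal denotes inhibition.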
VP16 counter – VP16 counterscreen qHTS for inhibitors of ROR gamma transcriptional activity; Potency, µM (titrated, usually from 53.6 µM), for the others: top-dose activity, negative = inhibition, actives largely listed as inhibitors; Drosophila S2 Gal4-VP16 UAS-luciferase, luminescence, 20 h; 310,000 tested, 3.5% active; AID 2546, 2010;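 also: Gal4-VP16 expression switched on by copper sulfate through the metallothionein promoter; potency is read from the fitted curve at half-maximal effect; nearly all actives have a fitted effect of over 50% in size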
ELG1 FLuc counter – qHTS screen for small molecules that inhibit ELG1-dependent DNA repair: Hit Confirmation in Cell-Based Luciferin Assay; shares compounds with ELG1 DNA repair; cell-free firefly luciferase luminescence counter-screen, ViewLux; Potency, µM (highest dose often 46.1 µM), for inactives: at the top dose activity change, negative = inhibition, actives largely listed as inhibitors; 350 tested, 3% active; also: potency is read from the fitted curve at half-maximal effect
ELG1 Luc conf – HTS assay for small molecules that inhibit ELG1-dependent DNA repair in human embryonic kidney (HEK293T) cells expressing luciferase-tagged ELG1: Hit Confirmation; shares compounds with ELG1 DNA repair; HEK293T ELG1-luciferase levels, luminescence; cells co-treated with 5-fluorouridine; Potency, µM (doses to about 46.1 µM), for inactives: at the top dose activity change, negative = inhibition, usual class: inhibitors; 670 tested, 68% active; also: potency is read from the fitted curve at half-maximal effect; nearly all actives have a fitted effect of over 55% in size
Target sequence (Q96QE3 whole entry, looked up): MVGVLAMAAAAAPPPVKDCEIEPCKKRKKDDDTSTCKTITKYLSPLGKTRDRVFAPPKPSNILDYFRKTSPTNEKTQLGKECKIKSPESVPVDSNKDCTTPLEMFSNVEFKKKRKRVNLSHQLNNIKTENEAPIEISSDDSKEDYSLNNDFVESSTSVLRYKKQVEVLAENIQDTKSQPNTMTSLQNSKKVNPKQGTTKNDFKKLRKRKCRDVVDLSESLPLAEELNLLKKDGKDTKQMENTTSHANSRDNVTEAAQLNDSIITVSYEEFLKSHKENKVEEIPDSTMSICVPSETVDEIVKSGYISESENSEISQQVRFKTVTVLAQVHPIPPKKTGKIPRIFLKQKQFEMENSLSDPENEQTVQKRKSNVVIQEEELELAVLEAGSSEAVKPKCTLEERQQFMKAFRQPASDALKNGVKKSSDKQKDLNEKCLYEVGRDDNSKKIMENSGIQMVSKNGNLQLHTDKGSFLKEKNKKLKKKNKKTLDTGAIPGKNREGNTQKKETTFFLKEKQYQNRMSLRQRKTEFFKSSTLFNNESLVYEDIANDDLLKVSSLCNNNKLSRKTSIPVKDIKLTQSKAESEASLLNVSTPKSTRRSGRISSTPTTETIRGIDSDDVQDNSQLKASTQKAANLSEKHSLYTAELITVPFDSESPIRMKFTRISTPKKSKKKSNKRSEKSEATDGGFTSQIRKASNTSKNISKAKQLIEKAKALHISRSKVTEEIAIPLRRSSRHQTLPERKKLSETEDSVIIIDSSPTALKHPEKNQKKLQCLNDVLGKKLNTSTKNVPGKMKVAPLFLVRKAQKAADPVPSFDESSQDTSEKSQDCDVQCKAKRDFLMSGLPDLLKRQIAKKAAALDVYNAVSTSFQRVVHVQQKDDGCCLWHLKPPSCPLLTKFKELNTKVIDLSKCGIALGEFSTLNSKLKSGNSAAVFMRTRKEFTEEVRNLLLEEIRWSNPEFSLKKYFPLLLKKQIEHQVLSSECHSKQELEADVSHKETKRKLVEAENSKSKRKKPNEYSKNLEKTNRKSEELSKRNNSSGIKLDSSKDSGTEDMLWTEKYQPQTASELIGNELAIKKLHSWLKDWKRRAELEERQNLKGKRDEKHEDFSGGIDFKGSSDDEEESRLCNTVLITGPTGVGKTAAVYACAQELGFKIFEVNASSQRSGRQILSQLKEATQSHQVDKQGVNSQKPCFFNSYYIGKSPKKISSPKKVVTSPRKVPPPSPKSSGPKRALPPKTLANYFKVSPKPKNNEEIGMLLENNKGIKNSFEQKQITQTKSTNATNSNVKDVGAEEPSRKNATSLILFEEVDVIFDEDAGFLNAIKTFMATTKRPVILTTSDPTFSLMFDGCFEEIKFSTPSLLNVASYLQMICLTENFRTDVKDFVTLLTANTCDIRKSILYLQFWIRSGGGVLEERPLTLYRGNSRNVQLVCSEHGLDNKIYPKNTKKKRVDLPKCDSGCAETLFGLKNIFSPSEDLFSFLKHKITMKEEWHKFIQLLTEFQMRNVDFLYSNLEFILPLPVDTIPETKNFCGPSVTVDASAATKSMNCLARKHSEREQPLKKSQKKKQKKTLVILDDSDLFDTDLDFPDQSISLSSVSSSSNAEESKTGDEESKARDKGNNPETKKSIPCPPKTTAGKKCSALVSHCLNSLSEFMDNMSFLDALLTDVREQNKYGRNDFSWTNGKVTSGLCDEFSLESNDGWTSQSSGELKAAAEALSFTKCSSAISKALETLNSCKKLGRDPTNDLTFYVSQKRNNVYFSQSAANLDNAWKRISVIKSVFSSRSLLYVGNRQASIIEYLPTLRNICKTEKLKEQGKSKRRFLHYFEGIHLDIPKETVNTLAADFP
ELG1 MMS Luc – MMS-stimulated human ELG1 repair inhibition, confirmed; shares compounds with ELG1 DNA repair; HEK293T luciferase-tagged ELG1 level, MMS stimulated; Potency, µM (doses to about 46.1 µM), for inactives: top-dose activity change, negative = inhibition, hits mostly inhibitors; 670 tested, 53% active; AID 624249; also: potency is read from the fitted curve at half-maximal effect; nearly all actives have a fitted effect of over 60% in size
ELG1 5FU viab – qHTS screen for small molecules that inhibit ELG1-dependent DNA repair: Hit Confirmation with 5FU Viability; shares compounds with ELG1 DNA repair; cell viability with 5-FU, ELG1-dependent repair; Potency, µM (series often up to 46.1 µM), for the others: top-dose activity change, negative = viability loss, actives largely listed as cytotoxic; 670 tested, under 10 active; AID 624250, 2012;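 also: ELG1-luc HEK293T cells cotreated with 5-fluorouridine at 10 µM final; potency is read from the fitted curve at half-maximal effect; viability measured 16 h after compound addition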
ELG1 MMS cell – qHTS screen for small molecules that inhibit ELG1-dependent DNA repair: Hit Confirmation with MMS Viability; shares compounds with ELG1 DNA repair; Cell viability with MMS, ELG1-dependent DNA repair; Potency, µM (doses to about 46.1 µM), for the others: top-dose activity change, negative = viability loss, usual class: cytotoxic; 670 tested, 33% active; AID 624251, 2012;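 also: ELG1-luc HEK293T cells co-treated with 10 µM MMS; potency is read from the fitted curve at half-maximal effect; viability read 16 h after compound addition; nearly all actives have a fitted effect of over 60% in size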
ELG1 unstim viab – qHTS screen for small molecules that inhibit ELG1-dependent DNA repair: Hit Confirmation with Unstimulated Viability Assay; AID 624252, 2012; cell viability counter-screen, unstimulated, luminescence; Potency, µM (series often up to 45.9 µM), for inactives: top-dose activity change, negative = loss of viability, most hits filed as cytotoxic; shares compounds with ELG1 DNA repair; 900 tested, 8% active;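 also: potency is read from the fitted curve at half-maximal effect; compound exposure lasted 16 hours before reading; nearly all actives have a fitted effect of over 55% in size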
FLuc biochem – qHTS screen for small molecules that inhibit ELG1-dependent DNA repair: Hit Confirmation in Biochemical Luciferin Assay. shares compounds with ELG1 DNA repair. purified firefly luciferase, luminescence counter-screen. Potency, µM (highest dose often 57.5 µM), for inactives: at the highest dose activity, negative = inhibition, most hits filed as inhibitors. 350 tested, 10% active; also: potency is read from the fitted curve at half-maximal effect
Numbers without * were called inactive; ? = inconclusive; . = no result shown; [ ] = remark or other dose. Unless noted, calls follow the shape of the dose curve; as a rule, active = well fitted curve in the direction sought with a large enough effect; inconclusive = small, poorly fitted or top-dose-only effect, or another doubt; inactive = no such curve, though single readings can be large; an effect the other way counts as inactive or inconclusive. % is scaled to controls: 0 for no effect and ±100 for the full control effect.

SMILES	FBPA coupling cs	RORg inh	TSHR antag	ELG1 DNA repair	VP16 counter	ELG1 FLuc counter	ELG1 Luc conf	ELG1 MMS Luc	ELG1 5FU viab	ELG1 MMS cell	ELG1 unstim viab	FLuc biochem
CCCCN=C[C@]12CCC(O)CC1(O)CCC1[C@@H]2CC[C@]2(C)[C@H](C3C=CC(=O)O3)CCC12O (stereo not given in full)	1.4	-6.2%	-70.3*	1.03µM*	-2.8%	?	1.58µM*	0.889µM*	?	1.99µM*	0.629µM*	-3.0%
CCOC(=O)c1ccc(NC(=O)c2nc[nH]c2C(=O)NCCNC(=O)c2[nH]cnc2C(=O)Nc2ccc(C(=O)OCC)cc2)cc1	.	.	-9.3	0.517µM*	.	?	0.792µM*	1.41µM*	?	?	-21.2%	?
COC1C(O)C(C)O[C@@H](OC2CC[C@@]3(C)C4CC[C@]5(C)C(C6=CC(=O)OC6)CC[C@@]5(O)C4CC[C@@H]3C2)C1O (stereo not given in full)	3.8	?	.	.	-10.7%	?	0.0997µM*	0.0629µM*	?	0.141µM*	0.05µM*	-6.0%
CCOC(=O)CC(SP(=O)(OC)OC)C(=O)OCC (stereo not given)	.	-0.3%	.	.	-14.5%	.	.	.	.	.	.	.
C=C(C)[C@@]12OC3(c4ccccc4)O[C@@H]1[C@@H]1[C@@H]4O[C@]4(CO)[C@@H](O)[C@]4(O)C(=O)C(C)=C[C@H]4[C@@]1(O3)[C@H](C)[C@H]2OC(=O)/C=C/C=C/c1ccccc1	-6.6	34.1%	.	.	-21.1%	72.5%	.	.	.	.	?	-0.5%
O=C(O)[C@@H]1Cc2[nH]cnc2C(c2cccnc2)N1 (stereo not given in full)	-0.4	-24.9%	.	.	0.5%	.	.	.	.	.	.	.
Nc1ccccc1-c1ccccc1	.	32.3%	.	.	4.5%	.	.	.	.	.	.	.
O=c1[nH]c(=O)n(Cc2ccc(F)cc2)c(O)c1/C=N/Nc1ccccc1	-0.3	-5.6%	5.4	1.83µM*	1.2%	.	6.2%	1.9%	-0.2%	-3.0%	?	.
CC1OC(O[C@@H]2C(O)CC(O[C@@H]3C(O)C[C@@H](OC4CC[C@]5(C)[C@H](CC[C@H]6[C@@H]5CC[C@]5(C)C(C7=CC(=O)OC7)C(O)C[C@@]65O)C4)OC3C)OC2C)CC(O)C1O (stereo not given in full)	1.2	2.24µM*	.	.	-3.1%	.	0.56µM*	0.315µM*	?	0.499µM*	0.199µM*	.
O=[N+]([O-])c1ccc(N2CCCC2)cc1N/N=C1\CN2CCC1CC2	0.2	21.9%	-12.1	?	-19.3%	.	.	.	.	.	.	.
Nc1ncc(S(=O)(=O)c2ccc(Cl)cc2)c(N)n1	-0.2	?	-5.4	10.4%	-7.6%	.	.	.	.	.	.	.
N#Cc1ccc(/C=C/C(=O)O)cc1	1.5	13.3%	3.4	-8.1%	-11.8%	.	.	.	.	.	.	.
O=C(c1ccc(Cl)cc1)C1CCCN(Cc2ccc3c(c2)OCCO3)C1 (stereo not given)	-0.4	-0.9%	3.3	-5.0%	3.1%	.	.	.	.	.	.	.
COC1C(O)C(C)O[C@H](OC2CC[C@@]3(C=O)C4CC[C@]5(C)C(C6=CC(=O)OC6)CC[C@@]5(O)C4CC[C@@H]3C2)C1O (stereo not given in full)	10.2	12.5%	.	.	-2.0%	?	0.177µM*	0.0706µM*	0.25µM*	0.158µM*	0.0445µM*	?
CC1C(OC(=O)CCC(=O)NC(C)(C)CO)O[C@H]2OC3(C)CC[C@H]4[C@H](C)CCC1C24OO3 (stereo not given in full)	2.8	1.0%	-6.5	1.16µM*	2.2%	.	?	?	-4.6%	?	?	.
COc1cc2c(cc1OC)[C@@H]1C(=O)c3ccc4c(c3OC1CO2)CC(C(C)C)O4 (stereo not given in full)	-0.2	0.1µM*	.	.	8.91µM*	?	25µM*	0.0445µM*	-21.7%	0.0397µM*	?	-4.3%
